Data on 1 compound can be found in the supplement of paper PMC11732987, “Enantioselective OTUD7B fragment discovery through chemoproteomics screening and high-throughput optimisation” (Communications Chemistry, 2025).

Structures are written as SMILES. Values without a mark were called inactive.

Assay in all cases: log2 ratio of Biotin-Ahx-Ub-VS probe labelling (fragment/DMSO); higher = less target engagement (more negative = stronger competition), active = hit call of the paper (q ≤ 0.05, log2 ratio ≤ -1)
Holding throughout (conditions): compound concentration: 200 uM; treatment time: 3 h

One test has as its target T1, USP42 (UniProt Q9H9J4).
T1 sequence (whole entry): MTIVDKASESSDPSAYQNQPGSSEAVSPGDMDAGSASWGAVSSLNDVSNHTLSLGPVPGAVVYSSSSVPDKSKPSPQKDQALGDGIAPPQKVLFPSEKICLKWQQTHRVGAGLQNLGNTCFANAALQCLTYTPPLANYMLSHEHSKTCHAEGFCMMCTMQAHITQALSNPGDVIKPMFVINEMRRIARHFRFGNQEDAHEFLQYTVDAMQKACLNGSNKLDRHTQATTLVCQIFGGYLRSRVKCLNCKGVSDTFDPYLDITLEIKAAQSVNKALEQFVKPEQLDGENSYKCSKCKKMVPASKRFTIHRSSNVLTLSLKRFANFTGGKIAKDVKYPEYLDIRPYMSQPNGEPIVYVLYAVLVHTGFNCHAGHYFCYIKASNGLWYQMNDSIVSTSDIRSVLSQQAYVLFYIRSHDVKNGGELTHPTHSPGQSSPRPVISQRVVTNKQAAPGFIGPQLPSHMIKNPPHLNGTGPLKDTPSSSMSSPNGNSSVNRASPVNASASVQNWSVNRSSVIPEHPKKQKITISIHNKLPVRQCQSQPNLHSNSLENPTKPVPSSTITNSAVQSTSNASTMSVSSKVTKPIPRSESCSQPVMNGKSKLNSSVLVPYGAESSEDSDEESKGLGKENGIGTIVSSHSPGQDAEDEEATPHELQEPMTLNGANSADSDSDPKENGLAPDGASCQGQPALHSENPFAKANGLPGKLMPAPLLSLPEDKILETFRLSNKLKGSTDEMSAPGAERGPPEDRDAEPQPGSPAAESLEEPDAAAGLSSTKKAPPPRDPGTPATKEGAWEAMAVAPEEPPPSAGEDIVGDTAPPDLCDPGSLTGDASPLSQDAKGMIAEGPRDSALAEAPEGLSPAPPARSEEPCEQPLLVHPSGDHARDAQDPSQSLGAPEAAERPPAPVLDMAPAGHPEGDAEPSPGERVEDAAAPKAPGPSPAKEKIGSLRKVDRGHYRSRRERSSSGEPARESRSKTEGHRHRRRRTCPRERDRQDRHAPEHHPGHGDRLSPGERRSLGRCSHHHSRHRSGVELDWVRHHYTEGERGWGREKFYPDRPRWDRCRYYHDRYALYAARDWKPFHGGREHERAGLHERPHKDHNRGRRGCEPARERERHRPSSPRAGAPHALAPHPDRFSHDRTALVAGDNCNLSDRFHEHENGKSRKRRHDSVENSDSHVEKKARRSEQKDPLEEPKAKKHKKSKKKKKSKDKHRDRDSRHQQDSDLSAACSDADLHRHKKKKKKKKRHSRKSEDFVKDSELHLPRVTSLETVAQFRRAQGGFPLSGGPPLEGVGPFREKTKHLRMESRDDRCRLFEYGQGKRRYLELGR
Summed up: (§1)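 Global-median-normalised Spectronaut label-free quantities were compared by unpaired t-test, and values are average log2 ratios of fragment over vehicle. Only proteins with ≥2 unique peptides were used. HEK293T lysate (495 µg per sample) was treated in triplicate with fragment at 200 µM or vehicle for 3 h and then with Biotin-Ahx-Ub-VS at 0.5 µM final for 1 h. Labelled DUBs were then NeutrAvidin-enriched, digested with LysC and trypsin, and run by diaPASEF LC-MS/MS.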

A further test has as its target USP46 (UniProt P62068). Summed up: as §1
In another test the target is T2, USP47 (UniProt Q96K76).
T2 sequence (whole entry): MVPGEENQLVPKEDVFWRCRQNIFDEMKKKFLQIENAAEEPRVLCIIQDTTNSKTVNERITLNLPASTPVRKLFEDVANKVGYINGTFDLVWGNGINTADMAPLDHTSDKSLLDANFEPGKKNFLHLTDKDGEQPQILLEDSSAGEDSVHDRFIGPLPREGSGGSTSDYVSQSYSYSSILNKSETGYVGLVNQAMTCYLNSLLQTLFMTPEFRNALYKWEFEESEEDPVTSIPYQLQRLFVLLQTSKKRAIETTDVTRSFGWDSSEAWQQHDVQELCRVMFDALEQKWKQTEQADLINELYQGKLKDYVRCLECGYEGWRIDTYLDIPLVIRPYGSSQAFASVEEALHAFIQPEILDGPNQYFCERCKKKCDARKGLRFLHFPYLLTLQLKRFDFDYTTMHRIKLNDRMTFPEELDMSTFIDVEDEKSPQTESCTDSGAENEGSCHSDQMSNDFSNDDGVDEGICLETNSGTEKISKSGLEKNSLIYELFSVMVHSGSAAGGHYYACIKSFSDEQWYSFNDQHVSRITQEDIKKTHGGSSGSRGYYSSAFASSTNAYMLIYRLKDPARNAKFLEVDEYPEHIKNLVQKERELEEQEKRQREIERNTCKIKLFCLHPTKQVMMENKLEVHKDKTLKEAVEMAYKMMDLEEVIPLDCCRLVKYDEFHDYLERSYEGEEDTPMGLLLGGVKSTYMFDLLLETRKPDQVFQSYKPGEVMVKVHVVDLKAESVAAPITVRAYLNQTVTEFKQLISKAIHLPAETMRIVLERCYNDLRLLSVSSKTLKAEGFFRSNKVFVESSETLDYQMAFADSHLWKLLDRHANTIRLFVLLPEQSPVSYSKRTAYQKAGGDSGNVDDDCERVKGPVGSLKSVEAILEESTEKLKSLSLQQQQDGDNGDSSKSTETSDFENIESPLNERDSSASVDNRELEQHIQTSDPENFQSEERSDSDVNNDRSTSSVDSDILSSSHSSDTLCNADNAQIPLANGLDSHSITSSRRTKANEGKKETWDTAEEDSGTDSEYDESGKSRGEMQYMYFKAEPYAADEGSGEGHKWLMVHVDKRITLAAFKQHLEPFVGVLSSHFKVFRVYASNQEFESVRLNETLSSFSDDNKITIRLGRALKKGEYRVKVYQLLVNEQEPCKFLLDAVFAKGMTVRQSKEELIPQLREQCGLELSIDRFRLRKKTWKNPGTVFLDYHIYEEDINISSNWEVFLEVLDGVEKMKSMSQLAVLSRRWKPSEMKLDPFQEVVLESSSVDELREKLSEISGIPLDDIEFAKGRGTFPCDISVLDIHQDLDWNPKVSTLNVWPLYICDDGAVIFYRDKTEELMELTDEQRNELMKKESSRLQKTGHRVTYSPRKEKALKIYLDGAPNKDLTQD
Summed up:
as §1

Another test deals with T3, USP48 (UniProt Q86UV5).
T3 sequence (whole entry): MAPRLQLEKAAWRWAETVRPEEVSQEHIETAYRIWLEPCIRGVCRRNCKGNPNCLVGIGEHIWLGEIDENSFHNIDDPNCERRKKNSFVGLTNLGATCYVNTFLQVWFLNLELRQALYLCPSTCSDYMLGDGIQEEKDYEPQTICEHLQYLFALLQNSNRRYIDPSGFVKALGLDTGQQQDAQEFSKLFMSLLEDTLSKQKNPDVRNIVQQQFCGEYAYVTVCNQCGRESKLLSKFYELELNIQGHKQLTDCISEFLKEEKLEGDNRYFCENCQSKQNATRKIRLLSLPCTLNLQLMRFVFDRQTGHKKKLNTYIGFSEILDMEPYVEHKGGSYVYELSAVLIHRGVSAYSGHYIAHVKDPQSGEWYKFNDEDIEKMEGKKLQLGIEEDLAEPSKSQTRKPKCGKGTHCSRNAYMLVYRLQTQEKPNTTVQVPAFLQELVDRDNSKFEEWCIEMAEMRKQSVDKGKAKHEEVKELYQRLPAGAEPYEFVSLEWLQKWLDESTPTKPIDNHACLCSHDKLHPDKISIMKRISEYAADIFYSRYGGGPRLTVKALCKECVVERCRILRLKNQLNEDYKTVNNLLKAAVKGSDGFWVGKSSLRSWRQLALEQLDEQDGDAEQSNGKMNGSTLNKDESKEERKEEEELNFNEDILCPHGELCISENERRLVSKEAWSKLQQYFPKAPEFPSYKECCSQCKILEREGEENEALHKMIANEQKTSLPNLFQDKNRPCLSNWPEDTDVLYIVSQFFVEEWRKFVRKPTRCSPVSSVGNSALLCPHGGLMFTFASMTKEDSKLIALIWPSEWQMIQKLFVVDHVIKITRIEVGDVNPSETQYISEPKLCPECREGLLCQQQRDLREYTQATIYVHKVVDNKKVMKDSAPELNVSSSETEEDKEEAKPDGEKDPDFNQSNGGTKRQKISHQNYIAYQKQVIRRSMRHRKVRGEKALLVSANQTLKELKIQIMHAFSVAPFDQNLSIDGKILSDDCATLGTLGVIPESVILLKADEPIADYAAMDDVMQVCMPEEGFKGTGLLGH
Summed up:
as §1

A further test has as its target T4, USP5 (UniProt P45974).
T4 sequence (whole entry): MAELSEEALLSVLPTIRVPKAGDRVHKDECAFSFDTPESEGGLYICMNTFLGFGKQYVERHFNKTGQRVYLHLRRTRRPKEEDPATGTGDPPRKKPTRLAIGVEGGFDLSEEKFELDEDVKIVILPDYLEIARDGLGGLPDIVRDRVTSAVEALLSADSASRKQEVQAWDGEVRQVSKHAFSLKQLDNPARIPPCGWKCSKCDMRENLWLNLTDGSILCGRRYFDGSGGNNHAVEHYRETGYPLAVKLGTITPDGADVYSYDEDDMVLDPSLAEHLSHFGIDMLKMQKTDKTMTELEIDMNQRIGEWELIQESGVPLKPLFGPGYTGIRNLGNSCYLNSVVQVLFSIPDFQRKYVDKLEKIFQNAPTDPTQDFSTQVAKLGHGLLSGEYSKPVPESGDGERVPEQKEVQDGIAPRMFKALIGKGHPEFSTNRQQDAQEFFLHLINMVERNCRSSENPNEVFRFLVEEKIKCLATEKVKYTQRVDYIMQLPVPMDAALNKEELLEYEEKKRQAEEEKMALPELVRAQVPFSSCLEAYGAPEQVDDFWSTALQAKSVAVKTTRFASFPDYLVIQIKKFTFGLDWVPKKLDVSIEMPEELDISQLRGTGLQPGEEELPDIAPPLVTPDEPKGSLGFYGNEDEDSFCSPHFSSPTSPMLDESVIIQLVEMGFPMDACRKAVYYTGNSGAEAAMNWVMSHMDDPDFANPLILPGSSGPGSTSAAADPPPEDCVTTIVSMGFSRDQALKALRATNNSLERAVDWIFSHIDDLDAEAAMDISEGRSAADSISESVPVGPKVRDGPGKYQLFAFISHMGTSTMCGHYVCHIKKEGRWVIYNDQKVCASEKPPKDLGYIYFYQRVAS
Summed up: as §1

For the next test, the target named is USP54 (UniProt Q70EL1). Summed up: as §1
Chain of USP54 (Q70EL1 whole entry): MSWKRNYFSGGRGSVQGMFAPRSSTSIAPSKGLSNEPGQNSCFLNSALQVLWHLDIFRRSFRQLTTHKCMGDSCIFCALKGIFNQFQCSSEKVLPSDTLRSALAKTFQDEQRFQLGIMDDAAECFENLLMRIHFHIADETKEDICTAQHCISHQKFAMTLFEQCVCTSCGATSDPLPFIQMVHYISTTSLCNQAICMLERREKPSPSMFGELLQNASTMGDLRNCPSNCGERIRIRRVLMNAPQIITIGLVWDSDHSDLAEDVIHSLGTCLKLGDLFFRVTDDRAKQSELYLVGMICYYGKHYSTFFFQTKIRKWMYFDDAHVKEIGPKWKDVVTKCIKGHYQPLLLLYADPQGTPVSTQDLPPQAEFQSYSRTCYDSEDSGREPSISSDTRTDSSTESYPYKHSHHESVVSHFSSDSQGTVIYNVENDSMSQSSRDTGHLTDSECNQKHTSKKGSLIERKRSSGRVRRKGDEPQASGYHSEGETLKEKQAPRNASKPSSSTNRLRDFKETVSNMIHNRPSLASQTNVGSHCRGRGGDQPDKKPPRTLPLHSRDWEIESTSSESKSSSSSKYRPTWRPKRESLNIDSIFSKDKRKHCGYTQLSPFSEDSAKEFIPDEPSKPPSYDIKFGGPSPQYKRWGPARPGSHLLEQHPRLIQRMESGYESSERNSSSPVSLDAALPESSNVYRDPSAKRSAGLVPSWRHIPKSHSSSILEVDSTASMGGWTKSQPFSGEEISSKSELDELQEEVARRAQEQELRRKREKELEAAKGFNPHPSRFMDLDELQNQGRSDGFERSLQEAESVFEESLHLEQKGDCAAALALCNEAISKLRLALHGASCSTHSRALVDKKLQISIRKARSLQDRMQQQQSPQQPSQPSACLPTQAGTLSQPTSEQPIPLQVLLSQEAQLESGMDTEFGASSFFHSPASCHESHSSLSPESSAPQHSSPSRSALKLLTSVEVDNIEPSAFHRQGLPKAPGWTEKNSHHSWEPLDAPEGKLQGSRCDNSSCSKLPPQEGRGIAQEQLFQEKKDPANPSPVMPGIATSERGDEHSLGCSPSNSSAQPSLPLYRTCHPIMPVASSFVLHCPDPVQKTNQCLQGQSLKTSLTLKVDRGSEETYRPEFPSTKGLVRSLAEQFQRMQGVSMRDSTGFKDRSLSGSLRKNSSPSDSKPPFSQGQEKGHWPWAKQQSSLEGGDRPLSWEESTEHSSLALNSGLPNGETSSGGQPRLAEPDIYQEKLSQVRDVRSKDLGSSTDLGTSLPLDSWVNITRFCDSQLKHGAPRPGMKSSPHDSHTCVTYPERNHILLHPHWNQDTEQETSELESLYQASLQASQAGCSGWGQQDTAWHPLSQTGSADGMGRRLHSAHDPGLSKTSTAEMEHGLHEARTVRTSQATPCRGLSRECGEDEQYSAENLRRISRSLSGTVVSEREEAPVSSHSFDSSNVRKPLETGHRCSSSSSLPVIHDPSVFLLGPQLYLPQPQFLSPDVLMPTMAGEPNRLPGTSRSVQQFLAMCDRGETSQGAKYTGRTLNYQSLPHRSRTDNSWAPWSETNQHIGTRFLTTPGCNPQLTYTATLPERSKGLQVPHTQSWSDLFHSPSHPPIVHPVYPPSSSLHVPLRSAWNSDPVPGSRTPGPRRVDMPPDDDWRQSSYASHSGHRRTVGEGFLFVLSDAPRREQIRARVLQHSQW
For the next test, the target named is USP7 (UniProt Q93009). Summed up: as §1
Chain of USP7 (Q93009 whole entry, looked up): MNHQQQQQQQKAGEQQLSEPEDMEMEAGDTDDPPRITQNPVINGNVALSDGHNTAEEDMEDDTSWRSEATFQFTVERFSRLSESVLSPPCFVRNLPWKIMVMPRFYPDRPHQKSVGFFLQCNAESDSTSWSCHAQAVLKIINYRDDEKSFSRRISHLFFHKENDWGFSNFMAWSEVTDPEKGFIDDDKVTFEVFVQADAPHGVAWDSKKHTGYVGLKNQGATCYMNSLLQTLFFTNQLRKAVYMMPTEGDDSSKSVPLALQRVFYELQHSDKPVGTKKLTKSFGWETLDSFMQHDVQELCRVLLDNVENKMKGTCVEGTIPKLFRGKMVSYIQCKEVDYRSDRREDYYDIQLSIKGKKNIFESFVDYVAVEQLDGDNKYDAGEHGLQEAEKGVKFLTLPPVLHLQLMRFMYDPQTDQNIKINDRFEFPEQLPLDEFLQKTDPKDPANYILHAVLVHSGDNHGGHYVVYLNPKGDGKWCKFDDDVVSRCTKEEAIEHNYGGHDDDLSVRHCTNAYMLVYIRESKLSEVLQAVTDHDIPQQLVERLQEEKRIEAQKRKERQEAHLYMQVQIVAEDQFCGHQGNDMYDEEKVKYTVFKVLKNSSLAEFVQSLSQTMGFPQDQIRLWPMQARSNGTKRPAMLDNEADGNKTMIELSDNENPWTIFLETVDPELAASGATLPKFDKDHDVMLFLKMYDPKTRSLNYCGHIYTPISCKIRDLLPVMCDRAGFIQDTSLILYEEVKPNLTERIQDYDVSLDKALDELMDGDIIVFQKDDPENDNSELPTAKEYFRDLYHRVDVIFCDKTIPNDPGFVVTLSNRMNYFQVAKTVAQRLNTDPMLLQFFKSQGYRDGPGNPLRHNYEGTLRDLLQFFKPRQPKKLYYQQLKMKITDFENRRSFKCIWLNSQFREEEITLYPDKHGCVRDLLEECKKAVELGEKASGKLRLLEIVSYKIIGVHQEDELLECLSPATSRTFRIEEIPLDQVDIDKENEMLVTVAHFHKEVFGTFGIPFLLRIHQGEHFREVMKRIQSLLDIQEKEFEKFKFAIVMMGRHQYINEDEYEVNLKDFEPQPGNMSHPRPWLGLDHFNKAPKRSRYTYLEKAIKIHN
In the next test the target is T5, USP8 (UniProt P40818).
T5 sequence (whole entry): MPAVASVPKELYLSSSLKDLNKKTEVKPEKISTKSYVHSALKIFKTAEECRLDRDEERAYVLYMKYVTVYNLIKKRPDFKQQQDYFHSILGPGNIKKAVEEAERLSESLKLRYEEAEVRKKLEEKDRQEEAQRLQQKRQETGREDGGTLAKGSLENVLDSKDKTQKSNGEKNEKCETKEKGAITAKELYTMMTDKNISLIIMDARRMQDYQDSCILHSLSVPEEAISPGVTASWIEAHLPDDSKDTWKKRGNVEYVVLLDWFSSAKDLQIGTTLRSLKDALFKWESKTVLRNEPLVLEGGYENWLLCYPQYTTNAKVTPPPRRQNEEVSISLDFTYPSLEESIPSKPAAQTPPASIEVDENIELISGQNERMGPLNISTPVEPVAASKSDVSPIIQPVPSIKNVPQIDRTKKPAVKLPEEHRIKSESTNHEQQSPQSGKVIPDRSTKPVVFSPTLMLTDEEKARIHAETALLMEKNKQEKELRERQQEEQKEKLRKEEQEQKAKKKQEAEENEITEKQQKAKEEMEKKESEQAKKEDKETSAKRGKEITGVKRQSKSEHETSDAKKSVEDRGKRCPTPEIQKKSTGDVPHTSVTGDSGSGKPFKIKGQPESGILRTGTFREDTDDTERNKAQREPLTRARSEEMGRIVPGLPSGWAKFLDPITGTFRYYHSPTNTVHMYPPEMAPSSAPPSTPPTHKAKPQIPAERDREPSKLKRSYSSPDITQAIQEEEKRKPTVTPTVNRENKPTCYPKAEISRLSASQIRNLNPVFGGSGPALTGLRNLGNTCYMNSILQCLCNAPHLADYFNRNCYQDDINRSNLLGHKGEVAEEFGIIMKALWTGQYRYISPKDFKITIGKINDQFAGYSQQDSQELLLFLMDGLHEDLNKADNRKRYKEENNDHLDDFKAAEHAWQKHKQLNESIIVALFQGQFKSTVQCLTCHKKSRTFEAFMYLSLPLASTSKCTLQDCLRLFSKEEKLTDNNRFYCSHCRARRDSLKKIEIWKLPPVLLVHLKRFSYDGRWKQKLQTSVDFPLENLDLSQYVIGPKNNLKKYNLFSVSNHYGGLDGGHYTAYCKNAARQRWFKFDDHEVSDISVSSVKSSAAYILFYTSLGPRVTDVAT
Summed up: as §1

In the next test the target is USP9X (UniProt Q93008). Summed up: as §1
For a further test, the target named is UniProt O00487. Summed up: as §1
Chain of UniProt O00487 (O00487 whole entry): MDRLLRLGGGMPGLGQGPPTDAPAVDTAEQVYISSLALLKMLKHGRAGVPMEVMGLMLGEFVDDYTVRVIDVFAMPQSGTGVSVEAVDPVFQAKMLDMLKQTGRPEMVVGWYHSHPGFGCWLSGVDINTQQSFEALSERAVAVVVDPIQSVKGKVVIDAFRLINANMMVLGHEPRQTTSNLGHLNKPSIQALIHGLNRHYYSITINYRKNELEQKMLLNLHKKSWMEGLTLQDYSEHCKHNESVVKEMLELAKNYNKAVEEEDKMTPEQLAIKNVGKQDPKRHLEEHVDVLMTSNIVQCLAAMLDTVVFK

Chain of USP46 (P62068 whole entry): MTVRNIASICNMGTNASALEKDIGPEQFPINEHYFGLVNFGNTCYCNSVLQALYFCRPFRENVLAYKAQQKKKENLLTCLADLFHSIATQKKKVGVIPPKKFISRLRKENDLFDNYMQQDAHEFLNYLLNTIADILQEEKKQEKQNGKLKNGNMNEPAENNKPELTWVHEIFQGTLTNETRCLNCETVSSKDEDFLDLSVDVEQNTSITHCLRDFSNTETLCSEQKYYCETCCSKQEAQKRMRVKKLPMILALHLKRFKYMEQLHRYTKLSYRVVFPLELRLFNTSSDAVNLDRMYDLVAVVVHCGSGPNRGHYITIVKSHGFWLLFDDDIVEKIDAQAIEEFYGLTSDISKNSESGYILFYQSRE

Take `Cc1ccccc1CN(C)C(=O)CCl`: the “log2 ratio of Biotin-Ahx-Ub-VS probe labelling” value with USP42 was -0.263; with USP46 it was -0.653; in the test with USP47 it was -1; with USP48, -0.83; in the test with USP5, -0.152; in the test with USP54, 1.1. In addition, the “log2 ratio of Biotin-Ahx-Ub-VS probe labelling” value was -1.57 (active) with USP7, -0.825 with USP8, -0.836 with USP9X and -0.14 with UniProt O00487.
